# According to publication PMC5540273 (PLoS ONE, 2017):
# How the values were obtained:
# Conditions in all cases: concentration: 1 μM, replicates: in singlicate; n = 1
# EPHA4 = tested on: EPHA4
# EPHA5 = tested on: EPHA5
# EPHA6 = tested on: EPHA6
# EPHA7 = tested on: EPHA7
# EPHA8 = tested on: EPHA8
# EPHB1 = tested on: EPHB1
# EPHB2 = tested on: EPHB2
# EPHB3 = tested on: EPHB3
# EPHB4 = tested on: EPHB4
# EPHB6 = tested on: EPHB6
# 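Note: KINOMEscan kinase panel screen.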
Compound,%Inh (EPHA4),%Inh (EPHA5),%Inh (EPHA6),%Inh (EPHA7),%Inh (EPHA8),%Inh (EPHB1),%Inh (EPHB2),%Inh (EPHB3),%Inh (EPHB4),%Inh (EPHB6)
Cc1c(O)cccc1Nc1ccnc2ccc(C(F)(F)F)cc12.Cl [GW466413],0%,0%,14%,0%,8%,9%,0%,54%,20%,0%
COc1cccc(-c2cc(-c3c[nH]nc3-c3ccccn3)ccn2)c1 [GW680338],2%,0%,0%,0%,8%,7%,16%,2%,15%,0%
Fc1cccc(COc2nnc(-c3ccc4c(c3)CCO4)o2)c1,0%,0%,11%,14%,16%,20%,0%,20%,16%,0%
Cc1ccc(-c2cc(-c3c[nH]nc3-c3ccccn3)ccn2)cc1 [GW684088],7%,0%,8%,10%,15%,9%,0%,9%,20%,7%
O=C(Nc1ccc2c(c1)OCO2)NC1CCN(c2ccnc(Nc3ccc(F)cc3)n2)C1 (stereo not drawn) [GSK1379724],6%,0%,8%,0%,9%,0%,5%,16%,11%,35%
CN(C)CCN(C)C(=O)c1cc(-c2ccncc2)c(-c2ccc(Cl)c(O)c2)o1.Cl.Cl [SB-710397],6%,0%,8%,13%,16%,8%,12%,11%,5%,5%
Cc1cc(N2Cc3ccccc3C2)nc(Nc2ccc(S(=O)(=O)N3CCOCC3)cc2)n1.Cl [GSK1669917],0%,0%,0%,0%,7%,0%,0%,0%,6%,10%
Cc1ccc(NC(=O)Nc2cccc(Cl)c2)cc1-c1ccc(C(=O)Nc2ccncc2)cc1 [GSK1398468],18%,0%,11%,3%,38%,26%,15%,4%,19%,0%
Cc1cc(NCC(c2ccccc2)c2ccccc2)nc(NCc2ccc(C(F)(F)F)cc2)n1 [GW497681],0%,0%,0%,7%,6%,0%,0%,0%,7%,8%
CS(=O)(=O)c1ccc(-c2c(-c3ncn[nH]3)sc(N3CCOCC3)c2C#N)cc1,27%,27%,32%,0%,0%,6%,0%,36%,42%,17%
Cc1cccc(-c2nc(C)cc(Nc3ccncc3)n2)n1 [GSK257997],2%,0%,2%,7%,8%,23%,0%,5%,5%,0%
Cc1csc(-c2nc(Nc3ccncc3)c3ccccc3n2)n1 [GW869640],8%,13%,6%,6%,5%,7%,0%,9%,0%,28%
COc1cc2ncn(-c3cc(OCC4CCCO4)c(C(N)=O)s3)c2cc1OC (stereo not drawn) [GSK204607],7%,0%,1%,0%,3%,24%,0%,0%,27%,23%
COc1ccc(CNC(=O)NC2CCN(c3ccnc(Nc4cc(OC)c(OC)c(OC)c4)n3)C2)cc1 (stereo not drawn) [GSK1379748],3%,0%,0%,0%,8%,20%,0%,0%,0%,91.8%
Cl.NC(=O)c1cccc(Nc2nccc(Nc3ccc(Oc4cccc(Cl)c4)c(Cl)c3)n2)c1 [GW659008],3%,0%,0%,3%,19%,0%,0%,0%,16%,68%
Fc1cc(Cl)ccc1Nc1ccnc2cc(I)ccc12 [GW551191],13%,0%,34%,6%,44%,32%,25%,17%,15%,53%
Cn1ccc2ncnc(Oc3ccc(Nc4nc5ccccc5[nH]4)cc3)c21,12%,0%,4%,0%,0%,0%,0%,0%,1%,0%
CC(C)(C)c1ccc(C(=O)Nc2cn3cc(-c4cccnc4)ccc3n2)cc1,25%,13%,29%,4%,8%,19%,4%,26%,16%,28%
